In PubChem BioAssay (Tox21):
Records with an inconclusive call do not appear. Where a call stands in place of a potency, no number is given. Activity calls are given as the source filed them. Calls follow the shape of the dose curve; as a rule, active = well fitted inhibition curve with a large enough effect in the signal ratio in the repeat runs, with a control signal flat; inconclusive = weak or mixed curves, or effect the other way; inactive = flat fitted curve, though single readings scatter; the % refers to the signal ratio.

The compounds below were run against D(2) dopamine receptor (Homo sapiens) (UniProt P14416) (assay: Dopamine D2 receptor (DRD2) small molecule antagonists, cell-based qHTS assay (AID 1963595)). Conditions: HEK293-DRD2 cAMP HTRF antagonist mode; series mostly up to 92.4 µM.
Chain of D(2) dopamine receptor (Homo sapiens) (P14416 whole entry, looked up): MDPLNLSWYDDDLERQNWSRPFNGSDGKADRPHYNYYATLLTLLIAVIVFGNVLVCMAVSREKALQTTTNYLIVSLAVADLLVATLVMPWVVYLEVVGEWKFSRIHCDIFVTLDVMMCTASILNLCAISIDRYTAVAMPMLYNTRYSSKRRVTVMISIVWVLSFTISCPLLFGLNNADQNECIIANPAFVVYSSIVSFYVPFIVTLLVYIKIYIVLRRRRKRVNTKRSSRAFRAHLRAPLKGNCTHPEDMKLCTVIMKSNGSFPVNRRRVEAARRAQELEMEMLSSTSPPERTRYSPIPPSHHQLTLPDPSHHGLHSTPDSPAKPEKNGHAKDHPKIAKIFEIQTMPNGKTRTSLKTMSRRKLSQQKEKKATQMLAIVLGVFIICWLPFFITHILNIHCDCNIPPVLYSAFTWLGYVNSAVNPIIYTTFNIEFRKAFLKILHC
Text: National Center for Advancing Translational Sciences [NCATS]
Division of Preclinical Innovation [DPI]
U.S. Environmental Protection Agency [EPA]
National Institutes of Environmental Health Sciences [NIEHS]
National Toxicology Program [NTP]
U.S. Food and Drug Administration [FDA]
DRD2 is the D2 subtype of the dopamine receptor, which is coupled to Gi subtype of G protein-coupled receptor. This G protein-coupled receptor inhibits adenylyl cyclase activity. The DRD2-HEK293 cell line stably expressing D2 dopamine receptor can be used for screening agonists and antagonists of interactions between D2 and its ligands. The Hek293-DRD2 cAMP assay is based on HTRF technology. It measures changes of cAMP accumulation in response to Gi coupled GPCR activation or inhibition.
Tox21 Assay Protocol Summary:
DRD2-Hek293 cells were dispensed at 600 cells/3uL/well in 1536-well white plates using a Multidrop Dispenser. After the assay plates were incubated at a 37 C/5% CO2 incubator for 24 h, 1 uL of Ro20-1724 at final concentration of 0.1 mM was transferred to the assay plate by a Flying Reagent Dispenser. Following Ro20-1724 addition, 23 nL of compound dissolved in DMSO, positive controls or DMSO only was added to the assay plates via Wako pintool station. The assay plates were incubated at room temperature for 10 min. Next, 1 uL of mixture of NKH477 (final concentration at 200 nM) and quinpirole (final concentration at 12 nM) was added into the plates. After the assay plates were incubated at room temperature for an additional 30 min, 2.5 ul/well of cAMP-d2 and 2.5 ul/well of anti-cAMP-cryptate were added respectively into the assay plates using a Flying Reagent Dispenser. The plates were incubated at room temperature for 1 h. The fluorescence intensity in the plates was measured at 340 nm excitation and 665 & 620 nm emission by an Envision plate reader.
Potency is read from the fitted curve at half-maximal effect.

Compound	Potency
C[N+](C)=CCl	inactive
CCOP(=O)(OCC)Oc1nc(Cl)c(Cl)cc1Cl	inactive
O=C(Nc1ccccc1)c1ccccc1I	inactive
Cc1c([N+](=O)[O-])c(C)c([N+](=O)[O-])c(C(C)(C)C)c1[N+](=O)[O-]	inactive
O=C(Oc1ccc(Br)cc1)N1CCN2CCC1CC2	inactive
CCCCOC(=O)[C@@H](C)Oc1ccc(Oc2ccc(C#N)cc2F)cc1	inactive
Oc1ccc2[nH]cc(CCCCN3CC=C(c4ccccc4)CC3)c2c1	inactive
O=C(NC(=O)c1cc(F)c(F)cc1Cl)Nc1cc(F)ccc1N1CCC(C(=O)O)CC1	inactive
CC(CCc1ccccc1)NC(C)C(O)c1ccc(O)cc1 (stereo not given)	16.8 µM (active)
C[C@H](N)C(=O)c1ccccc1	inactive
CC1CN1P(=O)(N1CC1C)N1CC1C (stereo not given)	inactive
CC(C)CC(C)N (stereo not given)	inactive
O=C(Nc1ccc2[nH]ccc2c1)c1cc2cc(F)ccc2n1Cc1cccc(F)c1	inactive
N#CN=C1SCCN1Cc1ccc(Cl)nc1	inactive
ClC(Cl)(Cl)Cl	inactive
O=C(Cl)c1ccc(Cl)cc1	inactive
CC(O)C(=O)[O][Hg][c]1ccccc1 (stereo not given)	2.73 µM (active)
Oc1c(Br)c(Br)c(Br)c(Br)c1Br	inactive
CC[C@H](C)[C@H]1O[C@]2(C=C[C@@H]1C)C[C@@H]1C[C@@H](C/C=C(\C)[C@@H](O[C@H]3C[C@H](OC)[C@@H](O[C@H]4C[C@H](OC)[C@@H](O)[C@H](C)O4)[C@H](C)O3)[C@@H](C)/C=C/C=C3\CO[C@@H]4[C@H](O)C(C)=C[C@@H](C(=O)O1)[C@]34O)O2	inactive
S=C=NCCc1ccccc1	inactive

Compound	Potency
CNC(=O)Oc1cccc(C(C)C)c1	inactive
O=c1[nH]c(Cl)c(Cl)cc1Cl	inactive
CCN[C@@H](C)Cc1cccc(C(F)(F)F)c1	inactive
COC1=CC(=O)O[C@@H](/C=C/c2ccc3c(c2)OCO3)C1	inactive
NCCc1cc(O)c(O)cc1O	inactive
[Cl][Hg][c]1ccccc1	13.7 µM (active)
O=S(=O)(O)C(F)(F)C(F)(F)C(F)(F)C(F)(F)F	inactive
Clc1cc(Cl)c(-c2cc(Cl)c(Cl)cc2Cl)cc1Cl	inactive
CCOc1cc(Oc2ccc(C(F)(F)F)cc2Cl)ccc1[N+](=O)[O-]	inactive
O=[N+]([O-])c1ccc(Nc2ccccc2)cc1	inactive
CCCSP(=O)(OCC)Oc1ccc(Br)cc1Cl (stereo not given)	inactive
C#CC(C)(C)O	inactive
N[C@@H]1C[C@H]1c1ccccc1	inactive
C1CCC(C2CCCCC2)CC1	inactive
CC(C)[C@H](C(=O)O[C@H](C#N)c1cccc(Oc2ccccc2)c1)c1ccc(Cl)cc1	inactive
CC(=O)NC1CCSC1=O (stereo not given)	inactive
CN1C(=S)CN=C(c2ccccc2)c2cc(Cl)ccc21	inactive
CC(C)(C)c1cc(O)ccc1O	inactive
O=c1[nH]c2ccccc2n1C1CCNCC1	inactive
O=C(c1ccccc1)C(Cl)Cl	inactive
